Drawing on PubChem BioAssay AID602391 (National Center for Advancing Translational Sciences (NCATS), 2012), this text covers outcome for two compounds.

SMILES strings stand for the structures. Some of the results follow. Records with an inconclusive call do not appear. Activity calls are given as the source filed them. Calls come from the whole dose curve; as a rule, active = well fitted inhibition curve with a large enough effect; inconclusive = small, poorly fitted or top-dose-only effect; inactive = flat fitted curve, though single readings scatter.

The experiment can be described thus: qHTS Assay for Inhibitors of Bacillus subtilis Sfp phosphopantetheinyl transferase (PPTase): SAR in hGST A1-1. Particulars: hGST A1-1 enzyme activity counter-screen; series mostly up to 114 µM. The text has this:
The covalent attachment of a phosphopantetheinyl (4'-PP) arm to a variety of synthases and other proteins is a key posttranslational protein modification. The 4'-PP is installed on the proteins post-translationally from coenzyme A (CoA) on a conserved serine residue by action of phosphopantetheinyl transferase (PPTase) enzymes. Phosphopantetheinylation is essential for synthase activity, and removal of the PPTase gene precludes natural product synthesis in microorganisms, or in the case of fatty acid biosynthesis, renders the organism unviable. PPTase enzymes belong to a distinct structural superfamily. Within bacteria, these enzymes are grouped into two classes based upon primary structure, the AcpS-Type and Sfp-Type PPTases. […]
In search of small molecule Sfp-PPTase inhibitors, a fluorescence quenching assay was developed for detection of Bacillus subtilis Sfp-PPTase enzymatic activity in a miniaturized high-throughput format. […]
This assay sought to assess the promiscuity of test articles with an unrelated target enzyme. The appropriate target for this work was determined to be human glutathione-S-transferase, an enzyme responsible for detoxifying modifying electrophilic xenobiotics to enhance their excretion. […]
(Quantitative high-throughput screening tests each substance at several concentrations.)
For the compound `COc1ccnc(NC(=S)N2CCN(c3ncc(C(F)(F)F)cc3Cl)CC2)c1`, the call was inactive.
Under `Cc1cc(C)nc(NC(=S)N2CCN(c3ccc(Cl)cc3C(F)(F)F)CC2)c1` stands “inactive”.
